An excerpt weighted towards active compounds, which were near 2.6% of everything screened.
TROY signal inh – blocks TROY-dependent signaling in reporter cells | inhibition, % at 10 µM | 360,000 tested, 0.98% active | AID 1347056 | Q293 LMP1-TROYcd NF-kB luciferase reporter, 4 h;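 active means compounds whose plate-normalised and pattern-corrected inhibition of the luciferase reporter signal at the single screening dose is 50% or more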
EBV LMP1 NFkB – Epstein-Barr LMP1 NF-kappaB reporter inhibition; inhibition, % at 12.5 µM; 350,000 tested, 0.69% active; LMP1-induced NF-kappaB luciferase reporter cells, luminescence; in the data active means inhibition above about 41%; inconclusive means no clear call, values can overlap the other calls;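 further: 0% = neutral control wells and 100% = reference inhibitor control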
LGR2 antag – blocks bursicon-induced cAMP signaling via Drosophila LGR2; HEK293 LGR2, CRE-luciferase, bursicon-stimulated, 4 h; inhibition, % at 9.99 µM; 380,000 tested, 0.35% active;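 active means drop in luminescence signal, shown as inhibition above about 50% in the replicate tests, limit read from the data, passing the limit was not always enough; inconclusive means probably only some replicates passing the limit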;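 further: agonist challenge used bursicon conditioned medium at about half maximal strength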
EWS-Fli inh – blocks EWS/Fli oncoprotein-driven transcription. A673 NR0B1-luciferase reporter, viability-normalised. inhibition, % at 12.6 µM. 350,000 tested, 0.67% active. AID 651661;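 active means mean inhibition of at least 50% after viability correction, with every replicate also passing that limit; inconclusive means mean reaches 50% but only one of two replicates passes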;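 further: firefly luciferase signal divided by Alamar Blue viability fluorescence both relative to DMSO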
TWEAK Fn14 block – inhibitors of TWEAK-Fn14 interaction signaling. 360,000 tested, 2% active. inhibition, % at 10 µM. TWEAK-stimulated Fn14 reporter cells, luciferase luminescence, 8 h; in the data active means inhibition above about 50%
* hit, by the source's call; ? = inconclusive; . = no result shown; ! = not confirmed by another sample.

SMILES	TROY signal inh	EBV LMP1 NFkB	LGR2 antag	EWS-Fli inh	TWEAK Fn14 block
CCOc1ccc(-c2nc(-c3cccnc3)no2)cc1	0	3	.	.	67*
CCCCCc1ccc(OCCCC[n+]2ccccc2)c(CCCCC)c1	37	55*	.	.	50*
COc1ccc(NC(=O)/C(C#N)=C\c2cc(C)n(-c3ccc4c(c3)OCO4)c2C)cc1	21	7	9	20	51*
COc1ccc(S(=O)(=O)Nc2ccc3c(c2)CC(=O)N([C@@H](C)CO)C[C@H](C)[C@H](CN(C)Cc2ccncc2)O3)cc1	.	.	1	-1	.
Cc1cccc(NC(=O)c2ccc3c(=O)n4c(nc3c2)CCCCC4)n1	40	21	17	9	57*
Brc1cccc(-c2cnco2)c1	1	56*	-5	-4	8
CCOc1cc(CNc2ccc3c(c2)OCCO3)cc(Br)c1OCC(N)=O	64*	4	.	.	88*
COc1ccc(NC(=O)C2=Cc3ccccc3OC2)cc1	2	-15	38	3	52*
COc1cccc2oc3ccc(C#Cc4ccccn4)cc3c(=O)c12	-7	-3	83*	-62	10
Oc1ccc2c(c1)oc1cc(O)ccc12	-33	-34	.	.	8
COc1ccc(C2=Nn3c(nnc3-c3ccccc3)SC2)cc1OC	14	9	-26	.	-16
COc1ccc(CCNc2oc(COc3ccccc3Cl)nc2C#N)cc1OC	52*	11	-5	0	43
Cc1c(C(=O)Nc2nc(-c3ccccn3)cs2)oc2ccccc12	-24	41*	.	.	-16
COc1ccc(/C=N/Nc2nnc(C)n2N)cc1OC	32	60*	-7	-6	-24
CCOC(=O)N1CCN(C(=O)COC(=O)c2cc(Cl)cc(Cl)c2)CC1	-8	3	20	-6	-17
COc1ccccc1/C=C/C(C)=O	-26	-10	8	.	-2
CC(=O)c1ccc(N2CCN(c3ccc(S(=O)(=O)NCCCN(C)C)cc3[N+](=O)[O-])CC2)cc1	5	-14	4	38	10
COc1ccccc1C#Cc1cnc2c(c1)C(=O)N([C@H](C)CO)C[C@@H](C)[C@H](CN(C)S(=O)(=O)c1cn(C)cn1)O2	.	.	20	-45	.
COc1ccc2nc(SCC(=O)NC3CCCC3)c(C)cc2c1	2	12	3	55*	11
CCCCNC(=O)c1ccc(C#CC(C)(C)C)c(OC(C)=O)c1	.	.	.	-72	.
C[C@H]1CN([C@@H](C)CO)C(=O)c2cc(-c3cccnc3)cnc2O[C@H]1CN(C)C(=O)c1ccccc1F	.	.	-9	0	.
O=C(Nc1cccc(Cl)c1Cl)c1snnc1-c1ccccc1	8	8	.	.	0
C[C@@H]1CN([C@@H](C)CO)C(=O)Cc2cc(NC(=O)Cc3cn(C)c4ccccc34)ccc2O[C@@H]1CN(C)C(=O)Nc1ccc(F)cc1	.	.	-6	-1	.
O=C1C(C=Nc2ccccc2O)=C(O)c2ccccc21	8	-5	65*	-66	44
Cc1ccc(CNc2ccc(N3CCOCC3)cc2)s1	50*	-27	.	.	9
SMILES	TROY signal inh	EBV LMP1 NFkB	LGR2 antag	EWS-Fli inh	TWEAK Fn14 block
COc1ccc(C)cc1S(=O)(=O)N1CCN(C(=O)c2ncoc2-c2ccc(C)cc2)CC1	-2	2	12	2	85*
Cc1ccnc(NC(=O)c2cccc(S(=O)(=O)N3CCCC3)c2)c1	8	-11	1	-38	2
Cc1cc(-c2ccc(F)cc2)n2ncc(-c3ccccc3)c2n1	79*	.	27	-53	86*
O=C(CSc1cccc[n+]1[O-])NN(c1ccccc1)c1ccccc1	-28	-6	-2	-16	83*
CO[C@@H]1CN(C)C(=O)c2cc(NC(=O)C3CCCC3)ccc2OC[C@@H](C)N(C(=O)CC2CC2)C[C@@H]1C	.	.	-8	5	.
CCCc1c(C(=O)OCC)[nH]c2c1C(=O)CCC2	-19	0	0	-10	3
Cc1ccc(/C=C/C(=O)c2ccc(C)cc2)cc1	-79	-10	.	.	-31
NC(=S)NN=C1c2cc(Cl)ccc2-c2c1cc(Cl)cc2[N+](=O)[O-]	47	8	.	.	101*
O=C(N/N=C/c1ccccn1)c1cc(C2CC2)[nH]n1	-52	-13	-51	-79	-7
N=c1oc2cc(O)ccc2cc1C(=O)Nc1ccc(Br)cc1	29	-3	-85	-69	72*
Cc1cccc(S(=O)(=O)N2[C@@H]3CNC[C@H]2C3c2ccc(-c3ccccc3C)cc2)c1 (stereo partly drawn)	.	.	-7	59*!	.
CC(C)(C)c1ccc(C(=O)N2CCC(=O)N(C(CO)Cc3ccccc3)CC2)cc1 (stereo not drawn)	-32	78*	-4	3	7
CN(C)C(=O)C[C@@H]1C[C@@H]2c3cc(NC(=O)CC4CC4)ccc3O[C@@H]2[C@@H](CO)O1	.	.	-33	-12	.
CO[C@H]1CN(C)C(=O)c2cc(NC(=O)CC(F)(F)F)ccc2OC[C@@H](C)N(C(=O)C2CC2)C[C@@H]1C	.	.	10	2	.
O=C(C[C@@H]1CC[C@H]2[C@@H](COC[C@@H](O)CN2Cc2ccccc2)O1)N1CCOCC1	.	.	12	1	.
Cc1csc(NC(=O)Cc2ccc(F)cc2)n1	-52	-18	-35	-75	-8
O=C(NN=C(c1ccccc1)c1ccccn1)c1ccccc1	-20	7	.	-2	-8
O=C1S/C(=C\c2ccc(O)c([N+](=O)[O-])c2)C(=O)N1Cc1cccc([N+](=O)[O-])c1	59*	4	10	-3	53*
Cc1ccc(NC(=S)NNC(=S)Nc2cccc(C(F)(F)F)c2)cc1	-28	-25	.	-12	-33
C=CCOc1cccc(C(=O)/C=C2/C(=O)Nc3ccccc32)c1	29	6	5	54*	30
CC(=O)c1ccc(-n2c(C)ccc2-c2ccccc2)cc1	37	0	.	.	82*
COc1ccc(C=O)cc1OS(=O)(=O)c1ccc(NC(C)=O)cc1	5	-3	-4	6	25
CCOC(=O)c1c(O)c2cc(Cl)ccc2n(CC)c1=O	2	.	0	15	9
Cc1cc(=O)oc2cc(Oc3ncccn3)ccc12	-1	45*	.	.	-4
CCCCC(CCC(=O)O)(C(=O)OCC)c1csc(Nc2ccccc2)n1 (stereo not drawn)	9	3	.	.	-5
COc1ccc(/C=N\NC(=O)/C(=C\Nc2nccc(C)n2)NC(=O)c2ccccc2)cc1	.	7	10	.	71*
C[C@H](CO)N1C[C@H](C)[C@H](CN(C)S(=O)(=O)c2cn(C)cn2)Oc2ncc(-c3ccccc3)cc2C1=O	.	.	18	-8	.
CC1CCN(C2=NC(=O)/C(=C/c3ccccc3F)S2)CC1	79*	.	49	19	95*

Screening results from PubChem BioAssay.
